Data from PubChem BioAssay (NCI).
Compounds without any hit were thinned out: in the full panel of roughly 83,000, 20% have a hit.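 Values shown are percent growth following 48 h exposure of cells in 96-well plates to a single concentration of compound; below 10 was considered active.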 Unmarked numbers belong to inactive results. Calls of active or inactive are those of the source.

Tests used:
Assay in all cases: NCI-60 one-dose screen, 48 h (100 = growth as untreated, 0 = no growth, -100 = all killed)
Details in all cases: 10 µM unless noted
SK-MEL-2 melanoma = test system: SK-MEL-2 melanoma
EKVX NSCLC = test system: EKVX NSCLC
SN12C renal = test system: SN12C renal
UO-31 renal = test system: UO-31 renal
TK-10 renal = test system: TK-10 renal
ACHN renal = test system: ACHN renal
CAKI-1 renal = test system: CAKI-1 renal
A498 renal = test system: A498 renal
CCRF-CEM leukemia = test system: CCRF-CEM leukemia
MOLT-4 leukemia = test system: MOLT-4 leukemia
SR leukemia = test system: SR leukemia
RPMI-8226 leukemia = test system: RPMI-8226 leukemia
OVCAR-8 ovarian = test system: OVCAR-8 ovarian
OVCAR-5 ovarian = test system: OVCAR-5 ovarian
OVCAR-4 ovarian = test system: OVCAR-4 ovarian
SK-OV-3 ovarian = test system: SK-OV-3 ovarian
IGROV1 ovarian = test system: IGROV1 ovarian
OVCAR-3 ovarian = test system: OVCAR-3 ovarian
HS 578T breast = test system: HS 578T breast
NCI/ADR-RES ovarian = test system: NCI/ADR-RES ovarian

SMILES	growth (SK-MEL-2 melanoma)	growth (EKVX NSCLC)	growth (SN12C renal)	growth (UO-31 renal)	growth (TK-10 renal)	growth (ACHN renal)	growth (CAKI-1 renal)	growth (A498 renal)	growth (CCRF-CEM leukemia)	growth (MOLT-4 leukemia)	growth (SR leukemia)	growth (RPMI-8226 leukemia)	growth (OVCAR-8 ovarian)	growth (OVCAR-5 ovarian)	growth (OVCAR-4 ovarian)	growth (SK-OV-3 ovarian) [%]	growth (IGROV1 ovarian)	growth (OVCAR-3 ovarian)	growth (HS 578T breast)	growth (NCI/ADR-RES ovarian)
COc1ccc(-c2cc(-c3ccc(Cl)cc3)c(C#N)c(=O)n2CCCCC(=O)NO)cc1	88%	71.9%	68.7%	-16.4% (active)	70.4%	34.6%	-13.2% (active)	95.4%	63.9%	80.6%	40.3%	34%	53.9%	63.9%	74.9%	89.3	69%	75%	87.8%	10.8%
O=c1c(Cc2ccc(F)cc2)cc(-c2ccccc2)nn1C/C(=N/O)c1ccccc1	36.8%	29.1%	17.2%	30.9%	63.5%	40.3%	47%	9.7% (active)	34.6%	16.1%	30.3%	25.6%	43.7%	66.9%	41.5%	74.7	47.3%	49.5%	73.8%	34.7%
CCOC(=O)c1c2c(n3ccc(NC(=O)CCN4CCCC4)cc13)C(=O)c1ncccc1C2=O	93.9%	-49.2% (active)	-63.5% (active)	16.9%	-92.2% (active)	13.6%	9.9% (active)	46.3%	-36.4% (active)	-23% (active)	-20.2% (active)	-31.8% (active)	-33.3% (active)	-67.4% (active)	-68.1% (active)	74.4	-71.1% (active)	-85.9% (active)	-43.9% (active)	27.3%
CCN1C(=O)N(CC)C2C1NN=c1s/c(=C3\C(=O)N(C)c4ccccc43)c(=O)n12 (stereo unspecified)	60.3%	57.8%	36.9%	43.6%	69.8%	40.9%	42.2%	-26.9% (active)	30.8%	45.1%	19.3%	62.1%		48.9%	52%	72.5	37.4%	-14.1% (active)	14.2%	9.37% (active)
O=C1C(c2c(O)[nH]c3ncccc23)=Nc2ccccc21	43.4%	30.6%	90.6%	46.2%	56.4%	51.5%	53.7%	117%	88.4%	85.4%	82.5%	75.4%		77.7%	80.4%	69.6	-40.9% (active)	75.8%	72.5%	82.7%
CC1=C(C(=O)c2ccccc2)C(c2ccc3c(c2)OCO3)NC(=S)N1 (stereo unspecified)	60.5%	73.5%	51.4%	55.7%	66%	45.5%	35.6%	-12.5% (active)	41.2%	36.6%	6.28% (active)	44%		72.5%	82.3%	51.6	46.1%	12.9%	23.4%	43.3%
COc1c(O[C@@H]2OC(CO)[C@H](O)[C@H](O)C2O)cc2oc3cc(O)c(CC=C(C)C)c(O)c3c(=O)c2c1CC=C(C)C (stereo partly specified)	97.3%	93.5%	84.4%	90.8%	110%	96.5%	103%	83.8%	92.9%	62.2%	102%	96.4%	87.3%	108%	115%	97.7	91%	99.7%		101%
CCCc1cc(CCC)n2nc(N)nc2n1	128%	115%	101%	129%	114%	101%	95.3%	96%	93.1%	94.8%	109%	104%		98.8%	116%	105	126%	121%	103%	109%
COc1ccc(-c2csc(NC(=O)CSc3nc(C)cc(=O)[nH]3)n2)cc1	103%	96.1%	98.2%	99%	107%	105%	109%	103%	106%	110%	118%	96%		112%	104%	102	101%	103%		96.9%
Cc1ccc(-c2nc(C#N)c(S(=O)(=O)n3nc(C)cc3N)o2)cc1	98.3%	121%	90.1%	79.8%	-64.9% (active)	-37.8% (active)	82%	76.1%	-18.8% (active)		-25.8% (active)	46.5%	87.2%	99.8%	111%	108	80.8%	54.3%	103%	98.5%
CCOC(=O)c1c(NC(=S)Nc2ccc([N+](=O)[O-])cc2)sc2c1CCCCC2	66.6%	79.2%	55.7%	76.2%	85.9%	84.6%	79.1%	49.8%	64%	72.9%	61.7%	46.7%		93.7%	71.6%	66	89.7%	65.1%	81.8%	54%
C=CCn1c(SCC(=O)Nc2ccc(C(=O)/C=C/c3ccc(Cl)cc3)cc2)nnc1-c1ccccc1	109%	92.3%	92.8%	76.5%	87.9%	99.9%	92.6%	99.5%	85.6%	68.6%	82.5%	-16% (active)		95.3%	85.2%	98.2	89.1%	90.2%	111%	93.7%
O=C(Nc1ccc(Oc2cccc(F)c2)c(Cl)c1)c1cnccn1	37.7%	51.3%	45.6%	43.4%	59.5%	37.7%	25.2%	69.4%	18.4%	41.2%	20.8%	18%	37.5%	56.6%	44.5%	86	40.5%	-17.8% (active)		9.06% (active)
CNc1nc2ncc(-c3c(C)noc3C)cc2n1Cc1ccccc1	67.4%	62.6%	71.1%	21.3%	24.3%	42.1%	36.7%	0.868% (active)	50.5%	48.9%	27.9%	-2.96% (active)		67.5%	53.6%	21	63.6%	47.2%	39.3%	67.4%
O=C1c2ccccc2-c2c1c1ccncc1c(=O)n2CCCn1ccnc1	103%	96.8%	49.1%	19.1%	82.6%	0.133% (active)	49.9%	80.9%	18.5%	-12.7% (active)	-16.2% (active)	34.1%		88.5%	72.7%	73.6	44.9%	67.1%	60.8%	53.6%
c1ccc2cc(Cn3cc[n+](Cc4ccc5ccccc5c4)c3)ccc2c1	-11.5% (active)	51.7%	18.2%	70.6%	8.12% (active)	90.6%	96%	75.9%	21.7%	25%	22.3%	-0.408% (active)		43%	0.592% (active)	33.2	-2.69% (active)	14.5%	58.8%	99.5%
